High-throughput results (PubChem)
In the library only some 11% were active in any assay of this set; here they are far more common.
KDM4E inh – qHTS Assay for Inhibitors of Human Jumonji Domain Containing 2E (JMJD2E); Lysine-specific demethylase 4E (Homo sapiens), B2RXH2; JMJD2E catalytic domain, FDH-coupled NADH fluorescence (FDH is formaldehyde dehydrogenase); Potency, µM (doses to about 57.1 µM), for the others: at the top dose activity change, negative = inhibition, most hits filed as inhibitors; 230,000 compounds, 1.6% hits; AID 2147, 2009;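 also: potency is read from the fitted curve at half-maximal effect; 0% = wells with enzyme and -100% = buffer wells without enzyme; nearly all actives have a fitted effect of over 50% in size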
HPGD inh – qHTS Assay for Inhibitors of HPGD (15-Hydroxyprostaglandin Dehydrogenase); 15-hydroxyprostaglandin dehydrogenase [NAD(+)] (Homo sapiens), P15428; purified HPGD, NADH fluorescence kinetic, PGE2 substrate; Potency, µM, for the others: at the highest dose activity change, negative = inhibition, usual class: inhibitors; 150,000 compounds, 4.3% hits; AID 894, 2007; also: potency is read from the fitted curve at half-maximal effect
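20 nM HPGD preincubated 15 min at room temperature with compound in 50 mM Tris-HCl pH 8, 0.01% Tween 20. Started with 1 mM NAD+ and 30 uM prostaglandin E2; NADH fluorescence (360/450 nm) read 5 times over 30-s intervals, last minus first.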
ALDH1A1 block – qHTS Assay for Inhibitors of Aldehyde Dehydrogenase 1 (ALDH1A1); Aldehyde dehydrogenase 1A1 (Homo sapiens), P00352; Purified ALDH1A1, NADH fluorescence, propionaldehyde substrate; Potency, µM (titrated, usually from 75.3 µM), for inactives: top-dose activity, negative = inhibition, most hits filed as inhibitors; 220,000 compounds, 7.3% hits; AID 1030, 2008;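 also: potency is read from the fitted curve at half-maximal effect; plate controls were no enzyme wells and a reference inhibitor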
Target sequence (P00352 whole entry, looked up): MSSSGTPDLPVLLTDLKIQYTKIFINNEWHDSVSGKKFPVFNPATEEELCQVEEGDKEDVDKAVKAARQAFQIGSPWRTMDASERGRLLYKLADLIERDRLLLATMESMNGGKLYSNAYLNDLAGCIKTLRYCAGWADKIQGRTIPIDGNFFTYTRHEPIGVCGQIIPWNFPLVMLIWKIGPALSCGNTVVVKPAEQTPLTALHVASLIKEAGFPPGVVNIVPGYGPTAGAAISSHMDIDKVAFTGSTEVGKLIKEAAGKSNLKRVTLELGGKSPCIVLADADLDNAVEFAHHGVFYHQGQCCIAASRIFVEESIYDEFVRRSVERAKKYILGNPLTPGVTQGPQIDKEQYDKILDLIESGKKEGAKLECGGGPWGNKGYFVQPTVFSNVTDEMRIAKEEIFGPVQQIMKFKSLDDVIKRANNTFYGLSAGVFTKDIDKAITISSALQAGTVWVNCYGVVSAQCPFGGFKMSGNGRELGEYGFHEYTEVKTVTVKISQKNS
PNC assembly inh – High Content Assay for Compounds that inhibit the Assembly of the Perinucleolar Compartment. activity change (PNC), negative = inhibition, % at 10 µM. PC3M PTB-GFP, PNC prevalence imaging, 16 h; active compounds read low. 140,000 compounds, 3.1% hits. AID 2417, 2010;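 active = readout at or below -70, meaning at least 70% loss of cells showing the perinucleolar compartment, a nuclear body marking cancer cells; inconclusive = readout between -30 and a set limit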;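 also: plate controls were DMSO wells for no effect and camptothecin positive control wells for full effect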
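Read-out is percentage of cells bearing a perinucleolar compartment, from automated 20x imaging of fixed, Hoechst-stained PC3M PTB-GFP cells. Cells were seeded 4 h, then exposed 16 h to compound (23 nl of library stock) in duplicate plates.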
An asterisk follows results filed as active; ? = inconclusive; · = no result given; [ ] = remark or other dose. Unless noted, calls follow the shape of the dose curve; as a rule, active = well fitted inhibition curve with a large enough effect (not every such curve was filed as active); inconclusive = small, poorly fitted or top-dose-only effect, or another doubt; inactive = no such curve, though single readings can be large or run the other way. Unless noted, % is scaled to controls: 0 for no effect and ±100 for the full control effect.

SMILES	KDM4E inh	HPGD inh	ALDH1A1 block	PNC assembly inh
Clc1ccccc1-c1nn2c(-c3ccncc3)nnc2s1	4%	11µM*	11µM*	4
O=C(O)CC/C(=N/NC(=O)c1cn(-c2ccccc2)nc1-c1ccccc1)C(=O)O	3%	-18%	4.5µM*	13
Cc1nn(CC(=O)Nc2ccc(C(=O)N3CCCC3)cc2)c(=O)c2ccccc12	9%	14µM*	-15%	-4
O=C(O)CCC(=O)NCCc1cccc(Cl)c1	-2%	·	?	·
CC(C)[C@H](NC(=O)c1ccccc1)C(=O)OCC(=O)NCCc1ccc(F)cc1	-1%	-12%	4%	-134*
COC(=O)c1ccc(CNC(=O)c2ccc(COc3ccccc3)cc2)cc1	-2%	-28%	-1%	-100*
Cc1cc(C)c(S(=O)(=O)/N=C2/C=C(Sc3ncn[nH]3)C(=O)c3ccccc32)cc1C	-4%	0.89µM*	1.8µM*	?
N#Cc1c(NCc2ccccc2)ccnc1NCc1cccnc1	1%	13µM*	4%	-106*
CCOC(=O)c1oc2ccccc2c1NC(=O)COc1ccc(F)cc1	?	·	?	11
COc1cccc(/C=C2\C(=O)C(=O)c3ccccc32)c1	-7%	3.5µM*	?	?
Cc1csc(SCC(=O)Nc2ccccc2[N+](=O)[O-])n1	2%	·	2%	·
O=C(COC(=O)CN1C(=O)C(=O)c2ccccc21)OCN1C(=O)c2ccccc2C1=O	8%	-26%	0.089µM*	0
O=C1c2ccccc2C(=O)c2c(NC3CCCCC3)ccc(Nc3ccc(S(=O)(=O)O)cc3)c21	·	-17%	2%[13.5 µM]	·
O=C(/C=C/c1ccccc1)NCCSCc1ccccc1Cl	-8%	10µM*	2.2µM*	-91*
COc1ccc(C2C(=O)c3ccccc3C2=Nc2ccc(Br)cc2)cc1 (centres undefined)	4%	7.1µM*	28µM*	67
O=C1CCN(Cc2nc(-c3ccc(Cl)cc3)no2)CCN1	-6%	·	-14%	·
COc1cc(OC)c2c(-c3ccccc3)cc(=O)oc2c1	9%	·	14µM*	·
N#CCCN(Cc1cccnc1)C(=S)NC(=O)c1ccc(S(=O)(=O)N2CCCC2)cc1	-10%	·	14µM*	·
COC(=O)c1cc(C)ccc1OCc1ccc([N+](=O)[O-])cc1	-6%	·	·	·
CCCC/C(O)=C1\C(=O)CCCC1=NCCc1c(C)[nH]c2ccccc12	1%	·	·	·
COc1ccc(C(=O)NNC(=O)c2ccccc2[N+](=O)[O-])cc1[N+](=O)[O-]	22%	·	13µM*	·
Cc1ccccc1CN(c1ccc(C(=O)N/N=C/c2ccc(OCC(N)=O)cc2)cc1)S(C)(=O)=O	-22%	·	5%	·
CNC(=O)[C@H]1O[C@@H](n2cnc3c(NCc4ccc(N)cc4)ncnc32)[C@H](O)[C@H]1O	1%	2%	3%	·
CCOC(=O)c1ccc(Nc2nnc3nc(C)cc(C)n23)cc1	9%	22µM*	?	6
CCOc1ccccc1Cn1c(=O)oc2ccc(C)cc21	2%	-25%	-4%	?
SMILES	KDM4E inh	HPGD inh	ALDH1A1 block	PNC assembly inh
CC(C)(C)n1nnnc1C(c1cccc(C#N)c1)N1CCN2CCCC2C1 (centres undefined)	-3%	1%	20µM*	16
Cn1c(=O)[nH]c(=O)c2c1nc(N1CCOCC1)n2CCCSc1ncccn1	2%	-10%	1%	-114*
COc1cc(C(=O)N2CCC(NC(=O)C(Cc3ccc(C)cc3)NC(C)=O)CC2)cc(OC)c1OC (centres undefined)	7%	-5%	6%	?
CCc1cc(=O)oc2cc(OCc3nn[nH]n3)ccc12	20µM*	?	?	?
COc1ccc(NC(=O)C(C/C=C(/C)Cl)C(C)=O)cc1 (centres undefined)	4%	1%	4%	43
O=[N+]([O-])c1cccc(-c2ncc3ccccn23)c1	5%	·	-5%	·
Cc1ccc(-c2nnc(NCc3ccccc3)c3ccccc23)cc1	-1%	3.2µM*	6%	?
CS(=O)(=O)N(Cc1ccc(C(=O)NN=C2CCCC2)cc1)c1ccccc1	5%	-9%	1.3µM*	-16
CCn1nc(C)c(C(=O)Nc2cc(Oc3ccc(Cl)cc3)cc([N+](=O)[O-])c2)c1C	5%	-20%	-9%	-4
Cc1ccc(CNc2ccc(N3CCOCC3)cc2)s1	-8%	-4%	?	13
COc1cccc(-c2nnc(SCC3CNC(=O)O3)n2-c2ccc(Cl)cc2)c1 (centres undefined)	10%	·	0.63µM*	81
CN(C)CCNC(NC(=O)c1cccs1)C(Cl)(Cl)Cl (centres undefined)	-5%	-5%	6%	?
CCn1c2ccccc2c2cc(CN3CCN(Cc4cc(OC)ccc4O)CC3)ccc21	18µM*	·	35µM*	·
O=C(c1ccc(=O)[nH]n1)N1CCc2ccccc2C1	2%	·	·	·
Cn1cccc1C(=O)N1CCC2(CCCN(C(c3ccccc3)c3ccccc3)C2)CC1	·	-11%	1%	·
N/C(=N\OC(=O)Oc1ccccc1)c1cccc([N+](=O)[O-])c1	2%	-5%	?	10
O=C(CCCn1c(=O)[nH]c2cc(Cl)ccc2c1=O)NCC1CCCO1 (centres undefined)	4%	-15%	-7%	-119*
COC(=O)C1=C(C)NC(=O)NC1c1cccc(OC)c1OCc1ccccc1 (centres undefined)	12%	-8%	3%	-26
COc1ccccc1NC(=O)CN1CC(=O)Nc2ccccc21	?	·	3.5µM*	·
O=C(O)C1C2C=CC(O2)C1C(=O)Nc1ccc2c(c1)OCCO2 (centres undefined)	-3%	-6%	11µM*	-11
COc1cccc(N2CCN(c3ncnc4c3[nH]c3ccc(F)cc34)CC2C)c1 (centres undefined)	?	-17%	-6%	69
COc1ccc(CN2CCN(C(=O)c3cc(-c4cccnc4)nc4ccc(Cl)cc34)CC2)c(OC)c1OC	17%	·	-1%	·
O=C1N=C(N2CCOCC2)S/C1=C/c1ccc(-c2ccc(F)cc2)o1	-3%	·	-1%	·
S=C(NCCc1ccccc1)N1CCc2ccccc2C1	10%	·	0%	·
Cn1nc(C(F)(F)F)c(C(=O)Nc2ccc(F)cc2F)c1Sc1ccc(Cl)cc1	-1%	-11%	-4%	55
SMILES	KDM4E inh	HPGD inh	ALDH1A1 block	PNC assembly inh
COc1cccc(N2CCN(c3ncnc4c3[nH]c3ccccc34)CC2C)c1 (centres undefined)	-15%	-24%	35µM*	?
Oc1ccc(O)c(-c2cnns2)c1	-7%	1.4µM*	?	-20
Nc1ccccc1Nc1cc(-c2ccccc2)nn1-c1ccccc1	?	-11%	5%	16
COc1cc(C)ccc1OCCOc1c(C)cc(Cl)cc1Cl	0%	-13%	14%	-6
COc1ccc2nc(C)cc(SCC(=O)N/N=C/c3ccc(O)c(O)c3)c2c1	5µM*	·	28µM*	·
O=[N+]([O-])c1cccc(/C=N/n2c(C3CCCCC3)n[nH]c2=S)c1	?	2.5µM*	-10%	20
